Laboratory results: PubChem BioAssay (NCATS)
Where “and” joins values, the source holds several entries; their conditions need not be identical. Identical values can stand only once. Inconclusive results are not listed. Some structures have more than one record in an assay (separate samples or runs), and their calls can disagree. Calls of active or inactive are those of the source. Unless noted, calls come from the whole dose curve.

Legend:
[1] = Cell Viability - BJ (AID 421); conditions: BJ fibroblast viability, qHTS;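 note: cells exposed to compound for 40 hours at 37 °C before readout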
Summary of the method: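 Cytotoxicity in human BJ foreskin fibroblasts is scored as loss of cellular ATP after a 40-hour exposure, measured by luciferase luminescence. Controls are DMSO and 100 uM tamoxifen.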

[2] = Cell Viability - Hek293 (AID 427;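 active = compounds whose dose-response curve shows a full or clear partial loss of cell viability, called from curve shape rather than a numeric limit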;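 note: cells exposed to compound for 40 hours at 37 °C before reading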); conditions: qHTS
Summary of the method: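 qHTS, human embryonic kidney (adenovirus-transformed) cells; 40 hr cpd, 37 °C; CellTiter-Glo ATP luminescence. Norm: DMSO = 0, 100 uM tamoxifen = 100% inhibition. Hill-fit AC50.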

[3] = Cell Viability - HepG2 (AID 433); conditions: qHTS;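 note: cells exposed to compound for 40 hours; potency for ATP loss meaning cytotoxicity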
Summary of the method: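 ATP luminescence (CellTiter-Glo) after 40 h compound exposure, 37 °C, HepG2, 1500 cells/well, complete medium. Normalized: DMSO = basal, 100 uM tamoxifen = 100% inhibition. AC50 via standard Hill equation.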

[4] = Cell Viability - MRC5 (AID 434); conditions: MRC5 lung fibroblast viability, qHTS;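 note: cells exposed to compound for 40 hours at 37 °C; potency reflects cytotoxicity seen as loss of intracellular ATP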
Summary of the method: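 MRC5 normal human lung fibroblasts (1500/well) were treated with compounds for 40 hr at 37 °C in complete medium, and viable cells were measured as intracellular ATP by CellTiter-Glo luminescence. AC50 came from Hill fits, normalized to DMSO and 100 uM tamoxifen.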

[5] = Cell Viability - SK-N-SH (AID 435); conditions: SK-N-SH neuroblastoma cell viability qHTS
Summary of the method: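 CellTiter-Glo ATP luminescence, 20 min RT read; cells pre-plated 5 hr, compound 40 hr at 37 °C, 1500 cells/well, complete medium. Normalized DMSO = 0, 100 uM tamoxifen = 100% inhibition; Hill-fit AC50.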

[6] = target: Cytochrome P450 1A2 (Homo sapiens) (UniProt P05177); experiment: p450-cyp1a2 (AID 410); conditions: recombinant CYP1A2, luciferin-ME demethylation, luminescence; series mostly up to 57 µM
Cytochrome P450 1A2 (Homo sapiens), sequence (P05177 whole entry, looked up): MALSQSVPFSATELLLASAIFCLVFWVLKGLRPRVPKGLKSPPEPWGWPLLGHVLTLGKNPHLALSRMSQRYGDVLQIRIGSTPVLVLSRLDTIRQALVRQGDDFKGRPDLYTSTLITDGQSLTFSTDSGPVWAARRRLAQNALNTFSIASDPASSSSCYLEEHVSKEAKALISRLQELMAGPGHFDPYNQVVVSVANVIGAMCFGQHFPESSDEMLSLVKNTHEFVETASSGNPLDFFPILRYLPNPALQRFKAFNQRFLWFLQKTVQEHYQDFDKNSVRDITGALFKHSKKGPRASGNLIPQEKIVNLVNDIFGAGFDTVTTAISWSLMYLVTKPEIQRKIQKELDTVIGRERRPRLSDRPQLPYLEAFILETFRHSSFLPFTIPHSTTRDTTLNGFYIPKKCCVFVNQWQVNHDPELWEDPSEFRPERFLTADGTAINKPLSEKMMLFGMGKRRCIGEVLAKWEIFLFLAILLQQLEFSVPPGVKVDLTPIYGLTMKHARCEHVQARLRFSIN
Summary of the method: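 20nM CYP1A2 with 100uM Luciferin-ME (at Km) in 100mM KPO4; compound preincubated 10 min, NADPH regeneration added, 60 min at room temperature. Luciferin quantified by luminescence after detection reagent; normalized to 57 uM furafylline.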

[7] = target: Glucocorticoid receptor (Homo sapiens) (UniProt P04150); experiment: GR-GFP Redistribution (AID 450;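 active = compounds whose dose series gives a full or clear partial fitted curve of increased nuclear translocation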); conditions: U2OS GR-GFP nuclear translocation, laser cytometry, 2 h
Glucocorticoid receptor (Homo sapiens), sequence (P04150 whole entry, looked up): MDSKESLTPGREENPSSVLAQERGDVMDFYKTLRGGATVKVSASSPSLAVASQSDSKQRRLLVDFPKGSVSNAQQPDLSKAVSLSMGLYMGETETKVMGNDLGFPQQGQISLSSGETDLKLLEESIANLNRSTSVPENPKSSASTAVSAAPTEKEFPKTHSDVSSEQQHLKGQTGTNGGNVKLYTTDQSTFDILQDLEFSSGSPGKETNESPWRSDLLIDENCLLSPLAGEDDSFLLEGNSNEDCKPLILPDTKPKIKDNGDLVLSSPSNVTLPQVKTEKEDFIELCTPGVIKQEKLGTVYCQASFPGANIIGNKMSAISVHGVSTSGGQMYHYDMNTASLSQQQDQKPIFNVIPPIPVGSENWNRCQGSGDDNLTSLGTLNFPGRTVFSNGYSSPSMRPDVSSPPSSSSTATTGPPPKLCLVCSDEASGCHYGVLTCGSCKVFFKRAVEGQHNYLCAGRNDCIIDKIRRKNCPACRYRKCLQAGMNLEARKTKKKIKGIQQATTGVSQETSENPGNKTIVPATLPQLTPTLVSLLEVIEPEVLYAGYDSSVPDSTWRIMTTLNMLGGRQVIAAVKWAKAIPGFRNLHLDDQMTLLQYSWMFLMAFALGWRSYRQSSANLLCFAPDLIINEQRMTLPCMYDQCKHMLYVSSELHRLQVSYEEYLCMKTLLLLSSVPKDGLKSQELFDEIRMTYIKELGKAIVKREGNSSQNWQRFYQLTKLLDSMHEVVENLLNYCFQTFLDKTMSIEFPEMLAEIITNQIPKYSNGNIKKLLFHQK

Measured: Potency
Potency is the fitted concentration of half-maximal effect.

OCCCBr
inactive: [1] > 92 µM | [2] > 92 µM | [3] > 92 µM | [4] > 92 µM | [5] > 92 µM

Nc1ccc([N+](=O)[O-])cc1
inactive: [1] > 92 µM | [2] > 92 µM | [3] > 92 µM | [4] > 92 µM | [5] > 92 µM

CCOP(=O)(NC(C)C)Oc1ccc(SC)c(C)c1 (stereo not given)
inactive: [1] > 92 µM | [3] > 92 µM | [4] > 92 µM | [5] > 92 µM

CCOCCOC(C)=O
inactive: [1] > 92 µM | [2] > 92 µM | [3] > 92 µM | [4] > 92 µM | [5] > 92 µM

CC(C)(O)C(=O)Nc1ccc([N+](=O)[O-])c(C(F)(F)F)c1
inactive: [1] > 92 µM | [2] > 92 µM | [3] > 92 µM | [4] > 92 µM | [5] > 92 µM

COC(C)(C)CCCC(C)C/C=C/C(C)=C/C(=O)OC(C)C (stereo not given)
inactive: [1] > 92 µM | [2] > 92 µM | [3] > 92 µM | [4] > 92 µM | [5] > 92 µM

Cc1nc(-c2ccc(-c3ccc(C(=O)N4CCc5cc6c(cc54)C4(CCN(C)CC4)CO6)cc3)c(C)c2)no1
inactive and 39.8 µM (active): [6]
inactive: [7] > 46 µM

C[C@@H](N)Cc1cnc[nH]1
inactive: [7] > 46 µM

NC(=NCCC[C@H](N)C(=O)O)N[N+](=O)[O-]
inactive: [7] > 46 µM

Nc1ccc(Cl)cc1
inactive: [1] > 92 µM | [2] > 92 µM | [3] > 92 µM | [4] > 92 µM | [5] > 92 µM

COC(=O)[C@@H](N)CCCN=C(N)N[N+](=O)[O-]
inactive: [6] | [7] > 46 µM
